According to article PMC7862700, “An all-to-all approach to the identification of sequence-specific readers for epigenetic DNA modifications on cytosine”:

What was measured:
Assay in all cases: DAPPL (digital affinity profiling via proximity ligation, sequencing); 10 mM Tris-HCl pH 7.5, 50 mM NaCl, 1 mM DTT, 4% glycerol, room temperature, 30 min; GST-TFs on glutathione beads, 16-mer random dsDNA library, 0.1% formaldehyde crosslink after washing; high values mean tight binding
FLI1 = molecular target: T1, FLI1 (Homo sapiens, UniProt Q01543 1-452); settings: protein: recombinant; tags: N-terminal GST; dsDNA, one strand shown
T1 sequence: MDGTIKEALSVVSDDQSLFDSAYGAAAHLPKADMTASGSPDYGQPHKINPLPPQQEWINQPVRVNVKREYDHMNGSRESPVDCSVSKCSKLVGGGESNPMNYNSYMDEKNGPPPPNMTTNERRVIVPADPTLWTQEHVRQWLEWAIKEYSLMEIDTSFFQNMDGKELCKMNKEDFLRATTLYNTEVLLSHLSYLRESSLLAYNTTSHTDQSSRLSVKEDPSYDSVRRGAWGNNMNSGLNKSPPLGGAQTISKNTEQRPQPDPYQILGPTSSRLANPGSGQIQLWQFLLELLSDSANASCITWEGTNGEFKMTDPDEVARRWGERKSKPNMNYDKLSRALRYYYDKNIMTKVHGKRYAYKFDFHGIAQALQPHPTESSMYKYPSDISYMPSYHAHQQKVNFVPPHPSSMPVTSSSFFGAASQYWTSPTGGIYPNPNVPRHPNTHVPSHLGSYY
In short: (§1)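 Human transcription factors were made in yeast as GST fusions, captured on glutathione beads and barcoded with DNA. With a tag-only sample included, the pool was incubated with 200 nmole of a random double-stranded 16-mer DNA library in Tris/NaCl/DTT/glycerol buffer at room temperature for 30 min, then crosslinked with 0.1% formaldehyde after washing, ligated by proximity, amplified and sequenced. For binding signal, each hexamer's read frequency for a factor is divided by its frequency for the tag-only sample.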

ELK1 = molecular target: T2, ELK1 (Homo sapiens, UniProt P19419 1-428); settings: protein: recombinant; tags: N-terminal GST; dsDNA, one strand shown
T2 sequence: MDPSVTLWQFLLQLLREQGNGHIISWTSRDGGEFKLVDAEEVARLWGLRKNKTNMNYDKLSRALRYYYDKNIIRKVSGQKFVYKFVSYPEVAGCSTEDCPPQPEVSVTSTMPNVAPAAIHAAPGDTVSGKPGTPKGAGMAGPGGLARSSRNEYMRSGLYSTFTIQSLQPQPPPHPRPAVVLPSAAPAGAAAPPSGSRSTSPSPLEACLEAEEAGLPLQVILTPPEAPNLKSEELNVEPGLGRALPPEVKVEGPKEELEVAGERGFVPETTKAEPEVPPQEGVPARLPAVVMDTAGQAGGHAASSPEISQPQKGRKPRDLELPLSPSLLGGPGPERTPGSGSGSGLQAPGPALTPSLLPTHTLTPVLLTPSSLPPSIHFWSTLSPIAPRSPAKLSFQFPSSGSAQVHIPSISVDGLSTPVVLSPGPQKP
In short: as §1

GABPA = molecular target: T3, GABPA (Homo sapiens, UniProt Q06546 1-454); settings: protein: recombinant; tags: N-terminal GST; dsDNA, one strand shown
T3 sequence: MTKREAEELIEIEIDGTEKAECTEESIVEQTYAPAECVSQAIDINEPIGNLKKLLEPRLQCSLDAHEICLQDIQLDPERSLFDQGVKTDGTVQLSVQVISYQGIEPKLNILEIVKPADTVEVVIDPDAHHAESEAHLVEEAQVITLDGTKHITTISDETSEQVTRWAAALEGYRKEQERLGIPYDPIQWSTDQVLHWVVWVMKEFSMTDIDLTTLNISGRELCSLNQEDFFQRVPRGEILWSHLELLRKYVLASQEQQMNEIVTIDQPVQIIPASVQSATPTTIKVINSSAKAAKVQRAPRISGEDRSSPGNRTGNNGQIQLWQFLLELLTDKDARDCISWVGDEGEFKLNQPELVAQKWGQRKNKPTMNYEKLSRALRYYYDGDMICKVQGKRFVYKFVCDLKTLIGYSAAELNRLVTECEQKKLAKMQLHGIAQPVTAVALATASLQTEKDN
In short: as §1

ERG = molecular target: T4, ERG (Homo sapiens, UniProt P11308 1-479); settings: protein: recombinant; tags: N-terminal GST; dsDNA, one strand shown
T4 sequence: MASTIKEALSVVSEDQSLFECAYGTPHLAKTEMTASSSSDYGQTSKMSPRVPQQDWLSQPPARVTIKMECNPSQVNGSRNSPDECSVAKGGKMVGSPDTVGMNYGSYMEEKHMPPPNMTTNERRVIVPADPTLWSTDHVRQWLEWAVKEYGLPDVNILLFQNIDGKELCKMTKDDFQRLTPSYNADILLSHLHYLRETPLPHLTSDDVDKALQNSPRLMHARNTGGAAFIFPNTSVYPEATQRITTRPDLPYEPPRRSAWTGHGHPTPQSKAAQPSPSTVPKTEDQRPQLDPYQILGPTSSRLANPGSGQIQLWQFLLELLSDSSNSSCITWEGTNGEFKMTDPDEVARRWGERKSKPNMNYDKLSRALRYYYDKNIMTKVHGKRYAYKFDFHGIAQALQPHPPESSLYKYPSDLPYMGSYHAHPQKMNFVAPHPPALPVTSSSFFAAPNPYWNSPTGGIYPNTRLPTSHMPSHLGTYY
In short: as §1

ELF1 = ELF1 (Homo sapiens, UniProt P32519 1-619); settings: protein: recombinant; tags: N-terminal GST; dsDNA, one strand shown
ELF1, sequence (P32519 whole entry): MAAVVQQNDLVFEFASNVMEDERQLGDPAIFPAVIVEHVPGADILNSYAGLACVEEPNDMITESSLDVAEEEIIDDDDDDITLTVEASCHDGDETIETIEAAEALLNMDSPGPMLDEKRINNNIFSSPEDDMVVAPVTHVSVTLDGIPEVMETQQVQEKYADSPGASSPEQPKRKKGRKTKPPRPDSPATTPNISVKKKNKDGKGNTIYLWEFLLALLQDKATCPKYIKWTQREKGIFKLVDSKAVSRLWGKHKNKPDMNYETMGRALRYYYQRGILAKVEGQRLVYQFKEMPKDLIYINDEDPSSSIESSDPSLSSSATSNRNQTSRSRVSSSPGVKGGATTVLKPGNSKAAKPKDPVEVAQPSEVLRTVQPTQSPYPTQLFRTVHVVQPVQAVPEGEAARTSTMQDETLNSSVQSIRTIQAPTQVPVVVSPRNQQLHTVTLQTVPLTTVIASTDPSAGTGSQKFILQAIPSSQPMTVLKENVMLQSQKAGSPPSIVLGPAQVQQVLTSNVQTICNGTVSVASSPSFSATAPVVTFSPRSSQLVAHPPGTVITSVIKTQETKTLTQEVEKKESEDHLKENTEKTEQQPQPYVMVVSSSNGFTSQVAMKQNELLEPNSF
In short: as §1

EHF = molecular target: T5, EHF (Homo sapiens, UniProt Q9NZC4 1-300); settings: protein: recombinant; tags: N-terminal GST; dsDNA, one strand shown
T5 sequence: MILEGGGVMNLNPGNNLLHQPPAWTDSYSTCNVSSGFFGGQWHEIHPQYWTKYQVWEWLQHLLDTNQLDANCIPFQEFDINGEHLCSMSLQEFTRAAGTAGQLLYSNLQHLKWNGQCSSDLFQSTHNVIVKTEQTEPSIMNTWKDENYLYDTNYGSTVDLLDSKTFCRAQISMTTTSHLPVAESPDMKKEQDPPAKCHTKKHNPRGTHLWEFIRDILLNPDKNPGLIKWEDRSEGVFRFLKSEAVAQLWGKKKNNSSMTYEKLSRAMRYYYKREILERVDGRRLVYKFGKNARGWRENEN
In short: as §1

SPI1 = SPI1 (Homo sapiens, UniProt P17947 1-270); settings: protein: recombinant; tags: N-terminal GST; dsDNA, one strand shown
In short: as §1

SPIB = SPIB (Homo sapiens, UniProt Q01892 1-262); settings: protein: recombinant; tags: N-terminal GST; dsDNA, one strand shown
SPIB, sequence (Q01892 whole entry): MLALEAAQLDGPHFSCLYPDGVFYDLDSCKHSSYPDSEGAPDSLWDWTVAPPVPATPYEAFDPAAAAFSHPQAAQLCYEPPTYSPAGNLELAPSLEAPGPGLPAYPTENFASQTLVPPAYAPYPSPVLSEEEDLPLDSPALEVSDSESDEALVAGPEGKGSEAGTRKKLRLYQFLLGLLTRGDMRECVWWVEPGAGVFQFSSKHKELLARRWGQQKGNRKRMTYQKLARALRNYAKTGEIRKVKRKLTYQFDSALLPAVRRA
In short: as §1

ELK3 = molecular target: T6, ELK3 (Homo sapiens, UniProt P41970 1-407); settings: protein: recombinant; tags: N-terminal GST; dsDNA, one strand shown
T6 sequence: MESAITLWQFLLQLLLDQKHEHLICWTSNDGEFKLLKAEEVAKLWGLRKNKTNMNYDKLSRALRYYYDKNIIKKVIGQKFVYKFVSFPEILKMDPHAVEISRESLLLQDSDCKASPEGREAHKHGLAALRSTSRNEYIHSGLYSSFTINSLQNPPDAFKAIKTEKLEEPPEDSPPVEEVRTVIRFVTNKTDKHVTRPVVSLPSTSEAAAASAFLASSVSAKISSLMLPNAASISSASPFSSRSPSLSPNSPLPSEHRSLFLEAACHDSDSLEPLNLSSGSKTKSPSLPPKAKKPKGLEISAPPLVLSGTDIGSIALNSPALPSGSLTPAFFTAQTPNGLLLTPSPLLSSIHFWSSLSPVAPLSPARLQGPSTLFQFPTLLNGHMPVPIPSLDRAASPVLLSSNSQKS
In short: as §1

FEV = molecular target: T7, FEV (Homo sapiens, UniProt Q99581 1-238); settings: protein: recombinant; tags: N-terminal GST; dsDNA, one strand shown
T7 sequence: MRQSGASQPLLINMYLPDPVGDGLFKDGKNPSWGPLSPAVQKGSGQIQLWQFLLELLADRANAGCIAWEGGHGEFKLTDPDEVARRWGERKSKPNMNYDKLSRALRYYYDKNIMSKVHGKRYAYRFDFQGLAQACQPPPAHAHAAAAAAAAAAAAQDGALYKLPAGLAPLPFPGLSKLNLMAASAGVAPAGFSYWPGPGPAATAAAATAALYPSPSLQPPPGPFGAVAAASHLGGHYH
In short: as §1

ETV5 = ETV5 (Homo sapiens, UniProt P41161 1-510); settings: protein: recombinant; tags: N-terminal GST; dsDNA, one strand shown
ETV5, sequence (P41161 whole entry): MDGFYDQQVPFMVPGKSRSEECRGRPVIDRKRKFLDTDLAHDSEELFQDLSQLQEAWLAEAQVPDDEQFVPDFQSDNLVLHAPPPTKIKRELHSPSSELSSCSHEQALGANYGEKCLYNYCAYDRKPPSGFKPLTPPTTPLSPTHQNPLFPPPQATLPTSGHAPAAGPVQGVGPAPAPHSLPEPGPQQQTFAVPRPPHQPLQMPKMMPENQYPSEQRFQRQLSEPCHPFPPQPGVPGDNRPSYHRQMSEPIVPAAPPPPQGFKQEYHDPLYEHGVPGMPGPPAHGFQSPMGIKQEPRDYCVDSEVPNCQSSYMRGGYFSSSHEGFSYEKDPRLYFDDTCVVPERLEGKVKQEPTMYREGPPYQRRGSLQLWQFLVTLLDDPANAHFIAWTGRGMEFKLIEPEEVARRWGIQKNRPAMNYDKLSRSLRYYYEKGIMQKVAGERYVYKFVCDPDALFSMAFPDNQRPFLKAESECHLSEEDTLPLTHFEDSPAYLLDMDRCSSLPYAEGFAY
In short: as §1

HSF1 = HSF1 (Homo sapiens, UniProt Q00613 1-529); settings: protein: recombinant; tags: N-terminal GST; chain copies: 3; dsDNA, one strand shown
HSF1, sequence (Q00613 whole entry): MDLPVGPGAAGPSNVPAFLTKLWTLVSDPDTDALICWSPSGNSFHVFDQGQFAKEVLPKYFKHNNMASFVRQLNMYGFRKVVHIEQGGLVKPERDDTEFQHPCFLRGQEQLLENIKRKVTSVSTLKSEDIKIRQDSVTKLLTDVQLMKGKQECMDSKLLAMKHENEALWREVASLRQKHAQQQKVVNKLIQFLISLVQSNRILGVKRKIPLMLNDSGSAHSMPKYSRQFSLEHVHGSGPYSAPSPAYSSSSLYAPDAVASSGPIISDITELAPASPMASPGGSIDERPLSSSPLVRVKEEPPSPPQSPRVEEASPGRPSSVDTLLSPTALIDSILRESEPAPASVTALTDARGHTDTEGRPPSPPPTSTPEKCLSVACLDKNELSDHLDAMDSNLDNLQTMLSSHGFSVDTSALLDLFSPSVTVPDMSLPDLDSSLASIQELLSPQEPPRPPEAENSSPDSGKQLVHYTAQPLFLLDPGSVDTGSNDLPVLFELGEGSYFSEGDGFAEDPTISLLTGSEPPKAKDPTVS
In short: as §1

SPIC = molecular target: T8, SPIC (Homo sapiens, UniProt Q8N5J4 1-248); settings: protein: recombinant; tags: N-terminal GST; dsDNA, one strand shown
T8 sequence: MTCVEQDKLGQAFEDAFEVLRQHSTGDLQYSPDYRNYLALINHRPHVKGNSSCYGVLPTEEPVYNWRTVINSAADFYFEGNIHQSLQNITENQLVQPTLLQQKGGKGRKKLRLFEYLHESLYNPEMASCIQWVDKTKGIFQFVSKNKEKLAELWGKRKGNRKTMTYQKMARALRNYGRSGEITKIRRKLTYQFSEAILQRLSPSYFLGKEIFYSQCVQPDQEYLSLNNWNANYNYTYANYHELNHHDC
In short: as §1

ELF4 = ELF4 (Homo sapiens, UniProt Q99607 1-663); settings: protein: recombinant; tags: N-terminal GST; dsDNA, one strand shown
ELF4, sequence (Q99607 whole entry): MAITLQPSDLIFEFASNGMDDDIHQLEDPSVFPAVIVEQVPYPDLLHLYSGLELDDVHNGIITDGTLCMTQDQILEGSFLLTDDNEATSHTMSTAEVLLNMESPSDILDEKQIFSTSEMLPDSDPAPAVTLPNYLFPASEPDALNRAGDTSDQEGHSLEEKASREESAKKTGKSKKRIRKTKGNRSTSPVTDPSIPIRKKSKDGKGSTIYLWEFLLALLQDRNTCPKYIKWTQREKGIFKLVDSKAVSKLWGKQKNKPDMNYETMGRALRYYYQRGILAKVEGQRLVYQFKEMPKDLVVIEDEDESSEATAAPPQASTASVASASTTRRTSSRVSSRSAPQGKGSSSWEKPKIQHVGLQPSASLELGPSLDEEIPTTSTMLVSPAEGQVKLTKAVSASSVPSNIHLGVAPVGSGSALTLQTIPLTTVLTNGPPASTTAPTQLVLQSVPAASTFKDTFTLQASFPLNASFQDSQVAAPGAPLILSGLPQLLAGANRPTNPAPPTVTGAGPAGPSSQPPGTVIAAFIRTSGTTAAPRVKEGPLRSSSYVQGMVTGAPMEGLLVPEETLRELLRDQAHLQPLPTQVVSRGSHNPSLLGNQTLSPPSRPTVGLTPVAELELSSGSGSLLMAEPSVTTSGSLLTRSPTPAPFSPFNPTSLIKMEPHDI
In short: as §1

ELK4 = molecular target: T9, ELK4 (Homo sapiens, UniProt P28324-2 1-405); settings: protein: recombinant; tags: N-terminal GST; dsDNA, one strand shown
T9 sequence: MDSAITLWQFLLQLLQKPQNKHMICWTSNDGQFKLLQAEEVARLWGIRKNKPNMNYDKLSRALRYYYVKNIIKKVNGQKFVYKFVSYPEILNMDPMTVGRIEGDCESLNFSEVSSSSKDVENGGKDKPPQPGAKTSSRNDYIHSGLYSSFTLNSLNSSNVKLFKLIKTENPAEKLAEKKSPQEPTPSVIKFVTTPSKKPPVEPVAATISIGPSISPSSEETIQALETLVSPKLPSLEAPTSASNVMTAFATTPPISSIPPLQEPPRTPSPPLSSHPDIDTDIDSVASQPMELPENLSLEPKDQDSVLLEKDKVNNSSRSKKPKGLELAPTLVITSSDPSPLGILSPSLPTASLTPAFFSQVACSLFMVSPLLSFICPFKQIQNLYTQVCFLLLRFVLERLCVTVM
In short: as §1

ETV2 = molecular target: T10, ETV2 (Homo sapiens, UniProt O00321 1-342); settings: protein: recombinant; tags: N-terminal GST; dsDNA, one strand shown
T10 sequence: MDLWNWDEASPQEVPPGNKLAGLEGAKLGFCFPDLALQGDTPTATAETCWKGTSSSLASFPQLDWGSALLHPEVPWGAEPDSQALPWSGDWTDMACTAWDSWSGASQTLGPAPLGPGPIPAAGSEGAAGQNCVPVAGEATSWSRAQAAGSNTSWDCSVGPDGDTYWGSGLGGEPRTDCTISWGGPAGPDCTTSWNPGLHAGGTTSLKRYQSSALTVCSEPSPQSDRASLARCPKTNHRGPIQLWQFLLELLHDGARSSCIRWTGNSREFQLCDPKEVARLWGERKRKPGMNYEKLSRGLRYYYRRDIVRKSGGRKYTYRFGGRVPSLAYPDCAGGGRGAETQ
In short: as §1

ELF3 = molecular target: T11, ELF3 (Homo sapiens, UniProt P78545 1-371); settings: protein: recombinant; tags: N-terminal GST; dsDNA, one strand shown
T11 sequence: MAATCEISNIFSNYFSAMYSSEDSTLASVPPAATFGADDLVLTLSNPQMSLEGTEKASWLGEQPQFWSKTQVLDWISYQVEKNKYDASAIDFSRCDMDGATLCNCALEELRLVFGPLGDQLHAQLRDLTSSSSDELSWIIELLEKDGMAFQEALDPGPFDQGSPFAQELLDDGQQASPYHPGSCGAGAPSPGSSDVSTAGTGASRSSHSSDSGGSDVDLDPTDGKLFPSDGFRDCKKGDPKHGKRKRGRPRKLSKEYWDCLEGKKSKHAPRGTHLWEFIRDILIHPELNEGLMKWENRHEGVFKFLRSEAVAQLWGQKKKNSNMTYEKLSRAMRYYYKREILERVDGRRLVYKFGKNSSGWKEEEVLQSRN
In short: as §1

CRX = CRX (Homo sapiens, UniProt O43186 1-299); settings: protein: recombinant; tags: N-terminal GST; dsDNA, one strand shown
CRX, sequence (O43186 whole entry): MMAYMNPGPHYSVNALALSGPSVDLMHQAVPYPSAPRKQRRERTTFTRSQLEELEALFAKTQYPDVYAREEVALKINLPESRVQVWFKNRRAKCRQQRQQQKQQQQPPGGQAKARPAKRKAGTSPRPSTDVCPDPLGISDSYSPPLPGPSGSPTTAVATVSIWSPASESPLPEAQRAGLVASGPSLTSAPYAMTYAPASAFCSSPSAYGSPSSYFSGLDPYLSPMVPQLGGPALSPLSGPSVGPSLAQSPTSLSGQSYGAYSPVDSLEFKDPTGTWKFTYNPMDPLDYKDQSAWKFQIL
In short: as §1

ETV1 = ETV1 (Homo sapiens, UniProt P50549 1-477); settings: protein: recombinant; tags: N-terminal GST; dsDNA, one strand shown
ETV1, sequence (P50549 whole entry): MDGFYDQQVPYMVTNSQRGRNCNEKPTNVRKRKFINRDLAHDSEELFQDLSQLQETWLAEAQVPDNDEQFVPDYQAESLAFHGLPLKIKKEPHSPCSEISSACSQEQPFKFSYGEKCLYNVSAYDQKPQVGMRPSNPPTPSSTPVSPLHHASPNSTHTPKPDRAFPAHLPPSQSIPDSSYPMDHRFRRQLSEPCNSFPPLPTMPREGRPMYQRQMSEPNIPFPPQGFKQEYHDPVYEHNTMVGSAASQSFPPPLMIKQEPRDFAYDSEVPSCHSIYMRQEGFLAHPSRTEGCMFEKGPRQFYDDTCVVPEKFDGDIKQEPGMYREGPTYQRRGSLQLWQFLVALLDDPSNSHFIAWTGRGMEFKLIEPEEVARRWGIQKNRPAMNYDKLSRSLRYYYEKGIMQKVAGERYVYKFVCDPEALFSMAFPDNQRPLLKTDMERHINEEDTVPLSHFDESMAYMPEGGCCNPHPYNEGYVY
In short: as §1

**Q.** Which results are given for AAAGAA?
**A.** binding signal (FLI1): 1.18 fold enrichment (6-mer frequency, TF over GST control); binding signal (ELK1): 1.24 fold enrichment (6-mer frequency, TF over GST control); binding signal (GABPA): 1.23 fold enrichment (6-mer frequency, TF over GST control); binding signal (ERG): 1.27 fold enrichment (6-mer frequency, TF over GST control); binding signal (ELF1): 1.28 fold enrichment (6-mer frequency, TF over GST control); binding signal (EHF): 1.32 fold enrichment (6-mer frequency, TF over GST control); binding signal (SPI1): 1.32 fold enrichment (6-mer frequency, TF over GST control); binding signal (SPIB): 1.24 fold enrichment (6-mer frequency, TF over GST control); binding signal (ELK3): 1.3 fold enrichment (6-mer frequency, TF over GST control); binding signal (FEV): 1.23 fold enrichment (6-mer frequency, TF over GST control); binding signal (ETV5): 1.22 fold enrichment (6-mer frequency, TF over GST control); binding signal (HSF1): 1.99 fold enrichment (6-mer frequency, TF over GST control); binding signal (SPIC): 1.17 fold enrichment (6-mer frequency, TF over GST control); binding signal (ELF4): 1.29 fold enrichment (6-mer frequency, TF over GST control); binding signal (ELK4): 1.32 fold enrichment (6-mer frequency, TF over GST control); binding signal (ETV2): 1.25 fold enrichment (6-mer frequency, TF over GST control); binding signal (ELF3): 1.29 fold enrichment (6-mer frequency, TF over GST control); binding signal (CRX): 1.48 fold enrichment (6-mer frequency, TF over GST control); binding signal (ETV1): 1.29 fold enrichment (6-mer frequency, TF over GST control)
